Measurements from PubChem BioAssay AID623868 (Vanderbilt High Throughput Screening Facility, 2012).
About 760 (36%) of roughly 2,100 compounds were called active. The list is a sample of the results. Values without a mark were called inactive.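 Rule for the calls: active = thallium-flux fluorescence traces judged by eye to show enhanced or reduced glutamate response, manual score 1 or -1, so both directions (some results past the limit were not filed as active); inactive = the rest, including fluorescent or raised-baseline compounds.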

test: thallium influx changes without GIRK channels – cell-based, HEK-293 rmGlu8, no GIRK, thallium flux, counter-screen for GIRK activator project, confirmation (AID 623868); details: thallium flux fluorescence, at 10 µM, actives lie on both sides, codes: 1 enhancer, -1 blocker, 0 none, thallium stimulus containing EC20 glutamate;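 note: extra codes mark interference with 3 for fluorescent and 4 for baseline rise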

SMILES | manual score
Fc1ccc2nc(Nc3nc4c(F)cccc4s3)sc2c1 | 1 (active)
CC(C)CC(=O)Nc1cccc2c1C(=O)N(c1ccccc1)C2=O | -1 (active)
Cc1ccccc1Cn1c(=N)n(CC(O)c2ccco2)c2ccccc21 (stereo unspecified) | 0
O=C(NC(=S)NCC1COc2ccccc2O1)c1ccccc1 (stereo unspecified) | 0
COC(=O)c1ccccc1NC(=S)NC(=O)c1ccccc1 | 1 (active)
S=c1nc[nH]c2c1sc1nc(-c3ccccc3)c3c(c12)CCCC3 | 1 (active)
CCOC(=O)C1CCN(C(=O)CN(c2ccc(Cl)c(C(F)(F)F)c2)S(C)(=O)=O)CC1 | -1 (active)
CCOc1ccc2nc(NC(=O)C(CC)Sc3nc(C)cc(=O)[nH]3)sc2c1 (stereo unspecified) | -1 (active)
CCCN(CCC)CCNC(=O)C(NS(=O)(=O)c1ccc2c(c1)CCC(=O)N2)c1ccccc1 (stereo unspecified) | 0
C/C(=N\NC(=O)c1cccc(F)c1)c1ccc(Br)s1 | 1 (active)
CCC1CCCCN1C(=O)CSc1nnc(-c2ccco2)o1 (stereo unspecified) | 0
CCOC(=O)C1=C(NC(=S)NC(=O)c2ccccc2)c2ccccc2CC1(C)C | 0
OC(c1ccccc1)C1CN(Cc2ccccc2)CCC1(O)c1ccccc1 (stereo unspecified) | 0
O=C(NC(=S)N1CCc2ccccc21)c1ccccc1 | 1 (active)
Oc1cccc(Nc2nc(NCC3CCCO3)c3ccccc3n2)c1 (stereo unspecified) | 0
CCOC(=O)c1c(NC(=O)C2C3C=CC(C3)C2C(=O)O)sc2c1CCC(CC)C2 (stereo unspecified) | 0
Fc1ccccc1/C=N/NC(=S)Nc1ccc(Cl)cc1Cl | 0
CN(C)Cc1cc(C(C)(C)C)c(O)c(C(C)(C)C)c1 | 0
O=C(Nc1nnc(-c2ccc(Cl)cc2)o1)C1=COCCO1 | 0.5
Cc1ccc(-n2c(CSc3nc(C)cc(C)n3)nnc2SCC(=O)NCc2ccco2)cc1 | 0
CCOC(=O)c1ccc(NC(=S)NC2CCCC2)cc1 | 0
CC(c1ccc(Cl)cc1)n1c(-c2ccc3ccccc3n2)n[nH]c1=S (stereo unspecified) | 1 (active)

SMILES | manual score
S=C(NCCc1ccccc1)Nc1ccc(Cl)cc1Cl | 0
COc1cc(OC)c2nc(C)c3c(c2c1)N(c1ccc(O)cc1)CC3 | 0
CC(C)n1c(NCc2c[nH]c3ccccc23)nc2ccccc21 | 0
CN(C(=S)NC(=O)c1ccccc1Br)C1CCCCC1 | 1 (active)
CCc1cccc(NC(=O)CSC2=NS(=O)(=O)c3ccccc32)c1 | 0
COc1cccc(OCCc2c(C)n[nH]c2C)c1 | 0
Cc1ccccc1OCC(=O)N/N=C/c1cccn1C | 0
O=C(c1ccc(CS(=O)(=O)c2ccc(Br)cc2)o1)N1CCN(c2ncccn2)CC1 | 0
CC(/C=N/NC(=O)c1c(Br)cnn1C)=C\c1ccccc1 | 0
COC(=O)Nc1nc(C)c(C(=O)N(C)C)s1 | 0
Cc1ccc(-c2nnc(SCC(=O)Nc3ccc4c(c3)OCCO4)n2N)cc1 | 0
Cc1ccc(NC(=S)N/N=C/c2c(Cl)cccc2Cl)c(C)c1 | 1 (active)
COc1ccc(C(=O)Nc2ccccc2)cc1S(=O)(=O)Nc1cc(C)on1 | 0
CCOC(=O)C1=C(O)C(=O)N(c2ccc(S(N)(=O)=O)cc2)C1c1ccccc1 (stereo unspecified) | -1 (active)
CCOC(=O)c1ccc(NC(=O)N2CCN(Cc3cccc(F)c3)CC2)cc1 | 0
C=CCNCc1cccn1-c1sc2c(c1C#N)CCCC2 | 0
c1ccc2c(N3CCCCCC3)nc(-c3ccncc3)nc2c1 | 0
O=C(NC(=S)Nc1ccc(N2CCCCC2)cc1)c1cccs1 | 1 (active)
CCCCCCCC1CC(CSC(=N)N)OC1=O (stereo unspecified) | 0
CCC1CCCCN1C(=O)c1cc2cc(Br)ccc2oc1=O (stereo unspecified) | 0
COc1cccc(NC(=O)Cn2cc3c(n2)CCCCC3)c1 | 0
Fc1ccccc1CNC(=S)Nc1ccc(Cl)cc1 | 0

SMILES | manual score
COc1ccccc1CNC(=O)c1c(N)n(CCCN2CCOCC2)c2nc3ccccc3nc12 | 0
O=C(NC(=S)NCCc1ccccc1)c1ccccc1 | 1 (active)
O=C(N1CCCCC1)N1CCN(C(=O)N(c2ccccc2)c2ccccc2)CC1 | 0
CSc1cccc(NC(=O)CN(c2ccc(C)cc2C)S(C)(=O)=O)c1 | 0
O=C(N/N=C/c1ccccn1)c1ccc(Br)cc1 | 1 (active)
CCn1c(SCC(=O)Nc2oc(-c3ccccc3)c(-c3ccccc3)c2C#N)nnc1-c1ccco1 | 0
CCOC(=O)C1=C(CC)Nc2ccccc2N=C1NC(=O)c1ccc(S(=O)(=O)N(C)C)cc1 | -0.5
Cc1ccc(-c2nc3ccccc3o2)cc1NC(=S)NC(=O)c1cc2ccccc2o1 | 0
Cc1cccc(C)c1NC1=NC(=S)N(c2ccc(N(C)C)cc2)C1(C)C | 1 (active)
CCC1(C)OCC(Cn2c3ccccc3c3ccccc32)O1 (stereo unspecified) | 0
O=C(NC(=S)Nc1ccc(Oc2ccc(Cl)cc2)cc1)c1ccccc1 | 0
O=C(OCCN1C(=O)c2cccc3c(N4CCOCC4)ccc(c23)C1=O)c1cccc(Cl)c1 | 3
CC(C)(C)c1nnc(N/N=C/c2ccccc2)n(N)c1=O | 0
CCN1CCCC1CNC(=O)CSCc1nc(-c2ccccc2C)oc1C (stereo unspecified) | 0
O=C1c2ccccc2NC(c2ccc(-c3cccc(Cl)c3)o2)N1O (stereo unspecified) | 1 (active)
CC(C)(C)c1ccc(OCCON2C(=O)CCC2=O)c(Cl)c1 | 0
Cc1ccccc1Cn1cc(NC(=O)c2nc3ncccn3n2)cn1 | 0
Cc1ccc(/C=N/Nc2nc(Cl)c(Cl)cc2Cl)s1 | 1 (active)
CCOC(=O)/C(C#N)=C/C1=C(N2CCCC2)CC(C)(C)OC1 | 0
CCC1CCCCN1CCCn1c(=S)[nH]c2ccccc2c1=O (stereo unspecified) | 1 (active)
Cc1c(C(=O)O)sc2nc3n(c(=O)c12)CCC(C)CC3 (stereo unspecified) | 0
Cc1ccc(-c2nnn(CC(=O)N3CCCCC3)n2)c(-n2cnnn2)c1 | 0

SMILES | manual score
CC(Oc1ccc(Cl)cc1Cl)C(=O)NC(=S)N1CCc2ccccc21 (stereo unspecified) | 1 (active)
CC(C)CC(NS(=O)(=O)c1ccc2c(c1)oc(=O)n2C)C(=O)NC1CCCc2ccccc21 (stereo unspecified) | 0
O=C(c1ccc(COc2c(F)c(F)c(F)c(F)c2F)o1)N1CCN(Cc2ccc3c(c2)OCO3)CC1 | 0
O=C(CN1CCCCC1)Nc1cccc(Oc2ccccc2)c1 | 0
COCCN(C(=O)Cc1cccs1)C(C(=O)NCc1ccc(OC)cc1)c1ccccc1 (stereo unspecified) | 0
COc1ccc(OCC(=O)NNC(=O)C(=O)Nc2ccc(C)cc2)cc1 | 1 (active)
CC1CCc2c(sc(NS(=O)(=O)c3ccccc3)c2C(=O)OC(C)C)C1 (stereo unspecified) | 1 (active)
COc1ccc(-c2c3c(=O)n(C)c(=O)n(C)c3cn2-c2ccccc2)cc1 | 0
COC(=O)c1ccccc1NC(=S)NC(=O)c1ccc(C)cc1 | 1 (active)
O=C(COc1ccc(Cl)cc1Cl)Nc1noc2ccccc12 | 0
CCn1c(=S)[nH]c2cc(C(=O)OC)ccc2c1=O | 1 (active)
COc1cccc(-n2c(SCC(=O)NCCC3=CCCCC3)nc3n[nH]c(C)c3c2=N)c1 | 0
Cc1ccccc1/C=c1\s/c(=C\C(=O)C(C)(C)C)[nH]c1=O | 0.5
O=C(NC(=S)NCc1ccccc1)c1ccccc1F | 1 (active)
CCCCCC/C(C)=C1/SC(=S)NC1=O | 1 (active)
CC1CCC/C(=N\NC(=O)COc2ccc(Cl)cc2Cl)C1 (stereo unspecified) | 0
COc1cccc(CNc2nc3ccccc3n2CCN2CCCCC2)c1OC | 0
CC(C)n1c(-c2ccc(C(C)(C)C)cc2)n[nH]c1=S | 1 (active)
O=C1NC(=S)S/C1=C\c1ccc(SCc2ccccc2)o1 | 1 (active)
Cc1ccc(/C=C/C(=O)c2ccccc(=O)c2O)cc1C | 1 (active)
O=c1c2ccccc2c(C=NCc2ccccn2)c(O)n1-c1ccccc1 | 0
CC(c1ccc(F)cc1)n1c(-c2ccc3ccccc3n2)n[nH]c1=S (stereo unspecified) | 1 (active)

SMILES | manual score
CCOC(=O)c1c(NC(=S)NC)sc2c1CC(C)(C)SC2 | 1 (active)
Cc1csc(SCC(=O)Nc2nc3ccccc3s2)n1 | 0
CSc1nc(Sc2ccccc2)c2ccccc2n1 | 0
N=C1/C(=C/c2cccs2)C(=O)N=C2SN=C(SCc3ccccc3)N12 | 1 (active)
O=c1c2ccc(Cl)cc2[nH]c(=S)n1CCC1=CCCCC1 | 1 (active)
Cc1cccc(OCCn2c(=S)[nH]c3ccccc32)c1 | 0
CN(C(=S)NC(=O)CCCOc1ccc(Cl)cc1Cl)c1ccccc1 | 1 (active)
CCOC(=O)CSc1nc2c(sc(=S)n2-c2ccccc2OC)c(=O)n1Cc1ccco1 | -0.5
O=C(NC(=S)Nc1ccccc1N1CCCC1)c1ccccc1[N+](=O)[O-] | 1 (active)
Cc1cc(C)cc(NC(=O)Cn2cc3c(n2)CCCCC3)c1 | 0
Cc1ccc(C2CC2c2n[nH]c(=S)n2-c2ccc(Cl)cc2)cc1 (stereo unspecified) | 0
CC(C)NC(=O)c1nc2ccccc2s1 | 0
S=C(Nc1ccccc1)Nc1cc(Cl)ccc1Oc1ccccc1 | 0
Cc1ccccc1NC1=C(Cl)C(=O)OC1OC(=O)c1ccco1 (stereo unspecified) | -1 (active)
O=C1CC(N2CCN(c3nc4ccccc4s3)CC2)C(=O)N1c1ccc(F)cc1 (stereo unspecified) | 0
CCCCCNC(=O)c1ccc2c(=O)[nH]c3c(C(=O)NCC4CCCO4)sc(=S)n3c2c1 (stereo unspecified) | -1 (active)
CCCc1nc2scc(-c3ccccc3)c2c(=O)n1N | 0
O=C(CSc1ccc(-c2ccco2)nn1)c1ccccc1 | 0
